The record followed here is PubChem BioAssay (NCI).

This assay in a line: NCI Yeast Anticancer Drug Screen. Data for the bub3 strain (AID 167). To be noted: S. cerevisiae bub3 mutant strain, active compounds read high. As for the experimental part: Growth inhibition of yeast strains with defined genetic alterations is measured as a screen for potential anti-cancer activity. Selected strains with alterations in DNA damage repair or cell cycle control were exposed to compounds and growth inhibition was measured relative to vehicle treated controls. The strain used in this assay is bub3

[1] abbreviates: at 5.0 µM (retest, dose inferred, filed as 0.5).
The mark [2] stands for this setting: at 50.0 µM (retest, dose inferred, filed as 5.0).

Each structure is given as a SMILES string. The panel holds about 79,000 compounds, 15% with a hit somewhere; the sample as a whole holds those more often. Values without a mark were called inactive. Activity calls are given as the source filed them. No stated cut-off is given here; in the data, active means growth inhibition above about 70%; inactive means the rest.

On to `S=C1NC2(CCCCC2)NC12CCCCC2`, for which the growth inhibition is -18% (at 1.2 µM); -14% (at 3.7 µM); 16% under setting [1]; 3% (at 11.0 µM); 2% (at 33.0 µM); 20% under setting [2]. Besides, the growth inhibition was 14.5% (at 50.0 µM) and 6% (at 100.0 µM).
Turning to `N#Cc1cc(N(CCCl)CCCl)c([N+](=O)[O-])cc1[N+](=O)[O-]`, the growth inhibition (at 1.2 µM) is 11%; the growth inhibition (at 3.7 µM) was 10%; the growth inhibition under setting [1] is -11%; the growth inhibition (at 11.0 µM) was -7%; the growth inhibition (at 33.0 µM) was 31%; the growth inhibition under setting [2] was 40%. Further, the growth inhibition by setting is: (at 50.0 µM) 84.9% (active); (at 100.0 µM) 79% (active).
Turning to `O=S(=O)(O)c1ccc(Cl)cc1.[Cd]`, the growth inhibition was -8% (at 1.2 µM); 8% (at 3.7 µM); -6% under setting [1]; 6% (at 11.0 µM); 19% (at 33.0 µM); 27% under setting [2]. For the same compound, the growth inhibition was 2.7% (at 50.0 µM) and 30% (at 100.0 µM).
As for `NN1CCCC1C(=O)O` (configuration not stated), the growth inhibition reads like this: under setting [1], 4%; under setting [2], -2%; (at 50.0 µM) 99.3% (active).
Regarding `C/C(=N\N)C(CN1CCCCC1)C(c1ccccc1)c1c(O)c2ccccc2oc1=O` (configuration not stated), the growth inhibition is, setting by setting: under setting [1], 3%; under setting [2], 3%; (at 50.0 µM) 76.3% (active).
Turning to `C/C=C(\C)C(=O)OC1C(C)=C2C(C1OC(=O)CCCCC)C(C)(OC(C)=O)CC(OC(=O)CCC)C1(O)C2OC(=O)C1(C)O` (configuration not stated), the growth inhibition is, setting by setting: under setting [1], 17%; under setting [2], 92% (active); (at 50.0 µM) 73.4% (active).
Consider `COc1ccccc1[As]=O` (configuration not stated), for which the growth inhibition under setting [1] was 12%, the growth inhibition under setting [2] was 99% (active) and the growth inhibition (at 50.0 µM) was 99.2% (active).
With `CC(C)C1(NC(=O)C2C=C3c4cccc5[nH]cc(c45)CC3N(C)C2)OC2(O)C3CCCN3C(=O)C(Cc3ccccc3)N2C1=O` (configuration not stated), the growth inhibition reads like this: under setting [1], -4%; under setting [2], 95% (active); (at 50.0 µM) 96.8% (active).
Take `ClCc1nc2ccccc2[nH]1`: the growth inhibition reads like this: under setting [1], -9%; under setting [2], 1%; (at 50.0 µM) -31.9%.
